Experimental data: the supplement of paper PMC8269313
Structures can show the parent of a compound that is named as a salt.

Tested on: 4T1
Test: % inhibition of 4T1 cell number vs DMSO control; higher = stronger growth inhibition
Conditions: 1 µM, 3 days
In short: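 In 96-well imaging plates whose edge wells went unused, 3000 4T1-H2B-GFP mouse breast cancer cells per well were seeded in 2% FBS medium onto plastic, denuded lung matrix, mCAF1 fibroblast-derived matrix, Matrigel (15 μg/mL) or 0.2% gelatin. Sixteen hours on, kinase inhibitors went in at 1 μM final for 3 days before formalin fixation, DAPI staining and imaging on an INCell Analyzer 2200. Counting of GFP-positive nuclei gave cell numbers, from which percent inhibition relative to control was derived.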

[1] = substrate: lung fibroblast-derived matrix
[2] = substrate: mCAF1 fibroblast-derived matrix

| SMILES | % inhibition of 4T1 cell number (substrate: Matrigel) [%] | % inhibition of 4T1 cell number (substrate: gelatin) [%] | % inhibition of 4T1 cell number [1] [%] | % inhibition of 4T1 cell number [2] [%] | % inhibition of 4T1 cell number (substrate: plastic) [%] |
| --- | --- | --- | --- | --- | --- |
| Nc1nccc(-c2c(-c3ccc(F)cc3)ncn2C2CCNCC2)n1 | -17.8 | -10.4 | 11.7 | 29.5 | -59.1 |
| Brc1c(Br)c(Br)c2n[nH]nc2c1Br [Casein Kinase II Inhibitor I] | 49.8 | 40.2 | 1.56 | -30.6 | 39.4 |
| Cn1nc2c3c(cccc31)C(=O)c1ccccc1-2 [JNK Inhibitor, Negative Control] | -37.2 | -36.9 | 0.304 | 24.3 | -59.1 |
| Cc1cncc2cccc(S(=O)(=O)N3CCCN(C(=O)CN)C[C@@H]3C)c12 [Rho Kinase Inhibitor IV] | -39.7 | -28.9 | 92.9 | 15.7 | -103 |
| N#C/C(=C\c1ccc(O)c(O)c1)C(=O)NCc1ccccc1 | -13.1 | 42.5 | -21.1 | 15.2 | -38 |
| N#Cc1c(NC(=O)c2cccc3ccccc23)sc2c1CCCC2 [JNK Inhibitor IX] | 92 | 92.5 | 2.5 | 90.8 | 86.4 |
| NC(=O)c1ccc2nc(-c3ccc(Oc4ccc(Cl)cc4)cc3)[nH]c2c1 [Chk2 Inhibitor II] | -26.7 | -10.9 | 22.1 | 21.5 | -72.4 |
| O=C1NCCc2[nH]c(-c3ccnc(-c4cnc5ccccc5c4)c3)cc21 [MK-2 Inhibitor III] | -42.1 | -5.86 | -4.6 | 4.98 | -48.3 |
| c1ccc(-c2n[nH]c3c2oc2ccccc23)cc1 | -3.87 | -77.4 | -1.95 | -3.97 | -64.2 |
| CC(C)(C)c1ccc(S(=O)(=O)Nc2ccc(-n3ccnc3)cc2)cc1 [Stem-Cell Factor/c-Kit Inhibitor, ISCK03] | 40.2 | 60.6 | 90.5 | 7.06 | 39.4 |
| COc1cc2ncnc(Nc3ccc(NC(=O)c4ccccc4)cc3)c2cc1OC [Aurora Kinase Inhibitor II] | 50.4 | 37.2 | -20.1 | -30.6 | 35.8 |
| CCCCc1c(-c2ccc(OC)cc2)[nH]c2nccnc12 [Aloisine, RP106] | 39.6 | 41.7 | -14.4 | -9.32 | 46.9 |
| COc1cc2ncnc(Nc3ccc(Oc4ccccc4)cc3)c2cc1OC [Src Kinase Inhibitor I] | -19.5 | -6.86 | -13.5 | 32.6 | -35.4 |
| COc1cc2ncn(-c3cc(OCc4ccccc4S(C)(=O)=O)c(C#N)s3)c2cc1OC [IKK-3 Inhibitor IX] | -14.6 | -1.27 | 1.67 | 6.5 | -26.7 |
| c1ccc2c(-c3ccncc3)c[nH]c2c1 [Rho Kinase Inhibitor III, Rockout] | -26.4 | -33.3 | -7.01 | 37.7 | -78.9 |
| O=C(Nc1cc(Cl)cc2c1[nH]c1cnccc12)c1cccnc1 [IKK Inhibitor X] | 42.5 | 25.8 | -6.01 | -10 | 57.7 |
| COc1cc2ncnc(Nc3cccc(O)c3)c2cc1OC [WHI-P180, Hydrochloride] | 35.6 | 65.6 | 9.03 | -4.63 | 37.6 |
| O=c1c2ccccc2[nH]c(=S)n1CCN1CCC(=C(c2ccc(F)cc2)c2ccc(F)cc2)CC1 [Diacylglycerol Kinase Inhibitor II] | 8.29 | -29.1 | -1.99 | -11 | -33.4 |
| OCC(O)CCO/N=C1\C(c2c(O)[nH]c3ccccc23)=Nc2ccccc21 (stereo not given) [Indirubin Derivative E804] | -31.7 | 0.993 | -5.02 | 85.4 | 67.7 |
| COc1cccc(-c2cc(=O)c3ccccc3o2)c1N | -3.15 | -1.31 | -10.2 | 25.7 | -41.4 |
| Cc1cc(Nc2nc(-c3ccccc3)nc3ccccc23)n[nH]1 [GSK-3 Inhibitor XIII] | -21.7 | -25.8 | -19 | 62.3 | -14.5 |
| CC(C)n1cnc2c(NCc3ccccc3)nc(NCCCO)nc21 [Bohemine] | 16.5 | 13 | 0.282 | -0.566 | -30.7 |
| CCCC(=O)Oc1ccc2[nH]c(C(=O)c3cc4ccccc4[nH]3)cc2c1 [PDGF Receptor Tyrosine Kinase Inhibitor II] | -18.7 | -112 | -6.16 | 1.3 | -70.2 |
| COc1cc(SC)ccc1C(=O)N1CCC(Cc2ccccc2)CC1 [p38 MAP Kinase Inhibitor VI, JX401] | -31.1 | 8.59 | -4.09 | 17 | -66.3 |
| CCN(CC)C(=O)c1ccc(Nc2nc(OCC3CCCCC3)c3[nH]cnc3n2)cc1 [Cdk2 Inhibitor IV, NU6140] | -9.76 | -12.1 | -6.34 | 80.5 | 44.3 |
| O=C(Nc1cccc(Nc2nccc(Nc3cccc(C(F)(F)F)c3)n2)c1)C1CC1 [Aurora Kinase Inhibitor III] | 54.8 | 74.5 | 97.8 | 15 | 63.6 |
| CC[C@@H](CO)Nc1nc(NCc2ccc(-c3ccccn3)cc2)c2ncn(C(C)C)c2n1 [CR8, (S)-Isomer] | 99.4 | 98.9 | 60.2 | 95.8 | 96.5 |

| SMILES | % inhibition of 4T1 cell number (substrate: Matrigel) [%] | % inhibition of 4T1 cell number (substrate: gelatin) [%] | % inhibition of 4T1 cell number [1] [%] | % inhibition of 4T1 cell number [2] [%] | % inhibition of 4T1 cell number (substrate: plastic) [%] |
| --- | --- | --- | --- | --- | --- |
| O=C1c2ccccc2-c2nc3nnnn3nc21 [PDK1/Akt/Flt Dual Pathway Inhibitor] | 99 | 97.3 | -19.8 | 95.4 | 97 |
| COc1nccc(-c2c(-c3ccc(F)cc3)ncn2C2CCC(O)CC2)n1 (stereo not given) | 46.2 | 34.2 | -8.71 | -18.3 | 19.8 |
| COc1cc2ncnc(Nc3ccc(Cl)cc3Cl)c2cc1OC [Ste11 MAPKKK Activation Inhibitor] | 42 | 66.8 | 0.704 | -27.6 | 36.1 |
| Cc1ccc(NC2=CC(=O)c3sc(C)nc3C2=O)cc1 [Cdk4 Inhibitor III] | -14.1 | 30.5 | 99.5 | 12.4 | -21.1 |
| Cc1ccc(S(=O)(=O)/C=C/C#N)cc1 | 18.5 | 38.2 | -8.23 | -0.662 | 5.77 |
| Cn1c2ccccc2c2c3c(c4c5ccccc5n(CCC#N)c4c21)CNC3=O | 50.9 | 67.2 | -8.31 | 34.5 | 72.7 |
| COc1ccc2nc3n[nH]c(C)c3c(NCCOCCO)c2c1 | 28.3 | 44.2 | 1.01 | -1.22 | 23.2 |
| O=S(=O)(c1cccc2c(I)cccc12)N1CCCNCC1 [ML-7, Hydrochloride] | 23 | 24.2 | -1.62 | 33.6 | -7.72 |
| NC(N)=NCCNS(=O)(=O)c1cccc2cnccc12 [HA 1004, Dihydrochloride] | -14.8 | -0.694 | -2.73 | -8.89 | -48.5 |
| Cc1cc(C)c(/C=C2\C(=O)Nc3ccccc32)[nH]1 [VEGF Receptor 2 Kinase Inhibitor III] | 14.1 | 30.2 | -11.5 | -25 | 2.08 |
| CN1C(=O)C(c2c[nH]c3ccccc23)=C(c2c[nH]c3ccccc23)C1=O [Bisindolylmaleimide V] | 82.1 | 67 | -9.51 | -40.4 | 50.7 |
| O=C1NC(=O)C(c2cn(CCCO)c3ncccc23)=C1c1cnccn1 [GSK-3b Inhibitor XI] | 26.7 | 30.4 | 0.393 | 15.6 | 44.6 |
| O=C1Nc2ccc(Br)cc2/C1=C/c1cc2c([nH]1)CCCC2 [VEGF Receptor 2 Kinase Inhibitor II] | 16.3 | -22.2 | -11.9 | -141 | 8.31 |
| O=S(=O)(NCCNC/C=C/c1ccc(Br)cc1)c1cccc2cnccc12 [H-89, Dihydrochloride] | -2.21 | 25.6 | -2.1 | 36 | -37.5 |
| COc1cc2ncnc(N3CCN(C(=O)Nc4ccc(Oc5ccccc5)cc4)CC3)c2cc1OC [PDGF Receptor Tyrosine Kinase Inhibitor III] | -4.76 | -15.1 | -1.37 | 49.3 | -34.7 |
| O=C(c1cc2cc(O)ccc2[nH]1)c1cc2cc(O)ccc2[nH]1 [Flt-3 Inhibitor II] | 13.9 | 26.6 | 23.8 | 22.7 | -36.1 |
| COc1cc2c(cc1OC)-c1[nH]nc(Nc3cccc(F)c3)c1C2 [PDGF Receptor Tyrosine Kinase Inhibitor IV] | 94.6 | 84.5 | -13.5 | 89.7 | 74.7 |
| Cc1nc(-c2ccccc2)c(-c2ccncc2)o1 | 36.5 | 13.3 | 14.6 | -10.1 | 5.64 |
| COc1ccc(Cl)cc1NC(=O)Nc1cc(C)nc2ccccc12 [IGF-1R Inhibitor II] | -4.34 | -99 | -3.14 | -1.23 | -44.3 |
| COc1ccc(CNc2nc(N(CCO)CCO)nc3c2ncn3C(C)C)cc1 [Cdk2 Inhibitor III] | -37 | 15.9 | 6.49 | 22 | -27.8 |
| Oc1ccc(-c2nc(-c3ccc(F)cc3)c(-c3ccncc3)[nH]2)cc1 | 19.2 | 56 | -2.55 | 38.9 | 30.1 |
| CCCCCCCCCCCCCCCCn1cc[n+](Cc2ccccc2)c1C [eEF-2 Kinase Inhibitor, NH125] | 81.5 | 78.5 | 52.8 | 83.2 | 93.2 |
| COc1cc2ncnc(Nc3cccc(Cl)c3)c2cc1OC | 19.4 | -16.6 | -4.35 | 6.77 | 36 |
| CCCCCCOC(=O)[C@]1(O)C[C@@H]2O[C@@]1(C)n1c3ccccc3c3c4c(c5c6ccccc6n2c5c31)C(=O)NC4 | -41.8 | -0.139 | -8.63 | 13.5 | -74.7 |
| Nc1ccc(-c2cccc3c(=O)cc(N4CCOCC4)oc23)cc1 | -40.7 | -16.5 | -12 | 28.6 | -60.7 |
| CCN(CC)CCNC(=O)c1c(C)[nH]c(/C=C2\C(=O)Nc3ccc(Cl)cc32)c1C | 62.3 | 70 | -10.6 | 52.4 | 74.3 |
| Oc1cccc(-c2nc(N3CCOCC3)c3oc4ncccc4c3n2)c1 | 22.6 | 4.53 | -18.2 | 70.3 | -7.68 |
